Activity calls are given as the source filed them. The call rests on the fitted dose curve; in most records, active means well fitted curve in the direction sought with a large enough effect; inactive means no such curve, though single readings can be large or run the other way.
The molecules below were run against Epidermal growth factor receptor (Homo sapiens) (UniProt P00533) (assay: Assay for Inhibitors of the ERK Signaling Pathway using a Homogeneous Screening Assay: EGFR Kinase Inhibition). Details: homogeneous biochemical assay; series mostly up to 21.9 µM.
Sequence of Epidermal growth factor receptor (Homo sapiens) (P00533 whole entry, looked up): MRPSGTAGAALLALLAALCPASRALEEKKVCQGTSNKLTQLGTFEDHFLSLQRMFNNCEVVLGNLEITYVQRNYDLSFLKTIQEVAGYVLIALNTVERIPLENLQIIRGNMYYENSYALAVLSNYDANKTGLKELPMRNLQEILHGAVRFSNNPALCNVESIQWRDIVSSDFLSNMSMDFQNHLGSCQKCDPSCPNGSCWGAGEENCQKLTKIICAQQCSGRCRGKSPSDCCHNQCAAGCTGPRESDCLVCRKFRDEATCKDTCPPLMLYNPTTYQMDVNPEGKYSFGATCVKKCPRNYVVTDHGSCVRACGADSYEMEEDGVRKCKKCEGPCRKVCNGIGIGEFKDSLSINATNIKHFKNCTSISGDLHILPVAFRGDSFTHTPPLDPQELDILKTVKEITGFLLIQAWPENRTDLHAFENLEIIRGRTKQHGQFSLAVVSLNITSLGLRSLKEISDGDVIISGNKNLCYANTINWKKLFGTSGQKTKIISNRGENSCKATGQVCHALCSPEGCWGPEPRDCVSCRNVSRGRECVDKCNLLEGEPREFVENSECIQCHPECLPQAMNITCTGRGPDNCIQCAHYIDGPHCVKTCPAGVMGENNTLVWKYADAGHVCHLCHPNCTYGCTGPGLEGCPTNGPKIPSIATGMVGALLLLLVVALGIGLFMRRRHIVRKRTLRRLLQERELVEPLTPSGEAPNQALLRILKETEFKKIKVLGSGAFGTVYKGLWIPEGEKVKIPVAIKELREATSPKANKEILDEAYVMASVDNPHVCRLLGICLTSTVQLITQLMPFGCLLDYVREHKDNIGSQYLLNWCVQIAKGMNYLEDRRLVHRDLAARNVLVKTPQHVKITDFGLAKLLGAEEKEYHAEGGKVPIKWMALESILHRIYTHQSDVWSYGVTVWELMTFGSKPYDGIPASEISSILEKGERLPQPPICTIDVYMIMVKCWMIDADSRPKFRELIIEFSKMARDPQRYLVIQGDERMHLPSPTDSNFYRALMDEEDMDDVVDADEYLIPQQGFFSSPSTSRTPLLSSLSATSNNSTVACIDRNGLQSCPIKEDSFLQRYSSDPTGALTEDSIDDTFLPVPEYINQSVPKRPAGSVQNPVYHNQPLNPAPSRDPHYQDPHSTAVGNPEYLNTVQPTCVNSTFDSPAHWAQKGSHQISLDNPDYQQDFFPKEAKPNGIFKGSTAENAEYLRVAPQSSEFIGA
Source text: qHTS Assay for Inhibitors of the ERK Signaling Pathway using a Homogeneous Screening Assay
NIH Chemical Genomics Center [NCGC]
NIH Molecular Libraries Screening Centers Network [MLSCN]
Assay Submitter (PI): Dr. Wei Zheng, NCGC/NIH
The Ras/extracellular-signal-regulated kinase (ERK) mitogen activated protein (MAP) kinase signaling pathway (ERK1/2 cascade) plays is a key role in transmitting signals from the cell surface to the nucleus (Nishida and Gotoh 1993; Chang and Karin, 2001). The cascade is initiated by the small G-protein Ras, which recruits Raf […], where activation occurs. Alternatively, this pathway can be activated by elevating intracellular cAMP.
Activation of the ERK pathway is essential in increased cell division and cell survival. Sustained and constitutive activation of the ERK pathway, however, has been linked to uncontrolled cell proliferation, increased cell survival, and tumor progression. Thus, the ERK has been as an attractive target for cancer chemotherapy in the past few years (Sebolt-Leopold and Herrera, 2004). Given its physiological and pathological importance, assessment of ERK phosphorylation has been broadly performed in both basic research and drug discovery. Most assays for the measurement of ERK phosphorylation use the antibody-based detection methods, such as western blot and ELISA. These assays require multiple reagent additions with cell wash steps and are not suitable for high-throughput screening.
The current cell-based ERK phosphorylation assay was performed using AlphaScreen platform. AlphaScreen is a two bead-based proximity-dependent chemical energy transfer luminescent assay platform. The assay reagents (ERK SureFire(TM) kit) were supplied from TGR BioSciences (Australia). In the presence of specific antibodies, phosphorylated ERK will bring "donor" and "acceptor" beads to a proximity range (<200 nm), and subsequently lead a chemical luminescent reaction upon exciting donor beads with 680 nm laser. To validate pathway hits from the cell-based assay, enzyme assays consisting of EGFR tyrosine kinase, Raf and MEK were used as a means of deciphering the enzymes of target for the prioritized group of compounds derived from the HEK-293 cell based assay. The compounds were tested against significant members of the ERK signaling pathway EGFR and EGFR mutants (EGFR L858R, EGFR T790M, and EGFR L858R T790M). In order to establish the specificity of the prioritized compounds for EGFR and EGFR mutants, the compounds were also assayed against other important ERK signaling pathway enzymes, c-RAF and MEK-1.
NCGC Assay Protocol Summary:
The HTRF kinase assay (components supplied as kit by Cisbio) was chosen for the EGFR and EGFR mutant enzyme assays that applied the time resolved fluorescence resonance energy transfer (TR-FRET) principle. A peptide substrate is labeled with a biotin that can bind to XL665 labeled streptavidin and the anti-phosphoresidue antibody is labeled with Eu+. Upon phosphorylation of the substrate, the antibody binds to phosphorylated substrate that enables TR-FRET detection in homogenous assay format.
An HTRF Kinease TK assay kit (Cisbio, Bedford, MA) was used to develop the EGFR and EGFR mutant assays (Harbert et al., 2008. Harbert C, Marshall J, Soh S, Steger K. Development of a HTRF Kinase Assay for Determination of Syk Activity. Current Chemical Genomics. 1: 20-26. 2008). EGFR and EGFR mutants were obtained from Invitrogen. […]
For `CN1CCN(c2cccc3c2C(=O)c2ccccc2C3=O)CC1`, the outcome was “inactive”.
In the case of `Cc1nc2c(=O)n(C)c(=O)nc-2n(C)n1`, the outcome is reported as “inactive”.
In the case of `Cn1nc(-c2ccccc2)nc2c(=O)n(C)c(=O)nc1-2`, the outcome is reported as “inactive”.
`CCn1nc(-c2cccs2)nc2c(=O)n(C)c(=O)nc1-2` was tested, and the outcome was “inactive”.
With `CCn1nc(-c2ccccc2)nc2c(=O)n(C)c(=O)nc1-2` the outcome was “inactive”.
